According to PubChem BioAssay (EPA / NIEHS):
Active and inactive are the calls of the source. How the source made its calls: active means hit-call score of the fitted dose curve at least 0.9, where 1 is the maximum; inactive means score below 0.9.

Assays:
[1] = ATG_E_Box_CIS: Attagene CIS-FACTORIAL HepG2 Assay for human Enhancer Box (E-box) (AID 2282936); settings: HepG2 E-box cis-reporter transcription, actives raise or lower the signal
Outline: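 DMSO served as negative control and baseline for bidirectional fitting. Human hepatoma HepG2 cells, transiently transfected with cis-reporter constructs, were dosed 24 h; reporter mRNA read by RT-PCR and capillary electrophoresis.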

[2] = ATG_M_61_CIS: Attagene CIS-FACTORIAL HepG2 Assay for M61 Transcription Factor (Internal Marker) (AID 2282937); settings: HepG2 Attagene CIS-FACTORIAL M61 internal marker reporter; actives raise or lower the signal
Outline: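 Endogenous transcription factor activity in HepG2 is read through transiently transfected cis-element reporter units. After 24 h dosing, RNA undergoes reverse transcription, PCR and primer extension with 6-FAM before capillary electrophoresis; DMSO-referenced bidirectional fit.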

[3] = ATG_EGR_CIS: Attagene CIS-FACTORIAL HepG2 Assay for human Early Growth Response 1 (EGR1) (AID 2282938); settings: HepG2 Attagene CIS-FACTORIAL EGR reporter mRNA; actives raise or lower the signal
Outline: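 Activity is taken as induction or loss of reporter mRNA versus DMSO, fitted bidirectionally. Transcripts from cis-regulated reporter units in transiently transfected HepG2 were measured after 24 h by RT-PCR with capillary electrophoresis.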

[4] = ATG_M_19_CIS: Attagene CIS-FACTORIAL HepG2 Assay for M19 Transcription Factor (Internal Marker) (AID 2282939); settings: HepG2 Attagene CIS-FACTORIAL M19 internal marker reporter; actives raise or lower the signal
Outline: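 In this multiplexed cell assay, transiently transfected HepG2 reporter units report endogenous transcription-factor activity; after 24 hours of treatment, labelled reporter cDNA fragments are quantified by capillary electrophoresis and fitted bidirectionally against DMSO.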

[5] = ATG_ERE_CIS: Attagene CIS-FACTORIAL HepG2 Assay for Estrogen Response Element (ERE) (AID 2282940); settings: HepG2 ERE cis-reporter, Attagene RNA transcript; actives raise or lower the signal
Outline: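 Measuring endogenous transcription factor output, the assay doses transfected HepG2 cells for 24 hours and quantifies reporter transcripts by fluorescent RT-PCR and capillary electrophoresis, with DMSO as baseline.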

[6] = ATG_Ets_CIS: Attagene CIS-FACTORIAL HepG2 Assay for human Erythroblast Transformation Specific (ETS) (AID 2282941); settings: HepG2 ETS cis-reporter transcription, actives raise or lower the signal
Outline: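 After transient cis-reporter transfection, HepG2 cells receive test chemical for 24 h. Reporter mRNA levels, measured by RT-PCR and capillary electrophoresis fluorescence, are analysed bidirectionally relative to the DMSO baseline.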

[7] = molecular target: Hepatocyte nuclear factor 3-beta (Homo sapiens) (UniProt Q9Y261); experiment: ATG_FoxA2_CIS: Attagene CIS-FACTORIAL HepG2 Assay for human Forkhead box A2 (FOXA2) (AID 2282942); settings: HepG2 cis-reporter transcription factor activity, 24 h; actives raise or lower the signal
Outline: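 Reporter transcript induction is measured by fluorescence after capillary electrophoresis of RT-PCR products from HepG2 cells exposed 24 h. Cis-regulated reporter units report endogenous factor activity; curves fitted both directions against DMSO.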

[8] = ATG_FoxO_CIS: Attagene CIS-FACTORIAL HepG2 Assay for human Forkhead box O (FoxO) (AID 2282943); settings: HepG2 Attagene cis-reporter, FoxO element, mRNA; actives raise or lower the signal
Outline: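 HepG2, transient MRTU transfection (cis element, endogenous TFs). Dose 24 h. TriZol RNA → oligo(dT) RT → PCR → 6-FAM primer extension → HpaI cut → CE. Gain/loss vs DMSO.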

[9] = ATG_GATA_CIS: Attagene CIS-FACTORIAL HepG2 Assay for human GATA Binding Protein (AID 2282944); settings: HepG2 GATA cis-element reporter, Attagene multiplex mRNA; actives raise or lower the signal
Outline: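 Measures endogenous transcription factor-driven reporter mRNA in HepG2 cells transiently carrying cis-regulated constructs. 24 h dosing; RNA via oligo(dT) reverse transcription, PCR, HpaI digestion, capillary electrophoresis; fitted relative to DMSO.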

[10] = ATG_GLI_CIS: Attagene CIS-FACTORIAL HepG2 Assay for human Zinc Finger Protein GLI1 (AID 2282945); settings: HepG2, Attagene cis-factorial reporter mRNA, GLI element; actives raise or lower the signal
Outline: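 Bidirectional curve fits relative to DMSO, using reporter mRNA levels from RT-PCR plus capillary electrophoresis. Cells were HepG2 transiently carrying cis-regulated reporter constructs, harvested 24 h after dosing.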

Measured: AC50

Chain of Hepatocyte nuclear factor 3-beta (Homo sapiens) (Q9Y261 whole entry, looked up): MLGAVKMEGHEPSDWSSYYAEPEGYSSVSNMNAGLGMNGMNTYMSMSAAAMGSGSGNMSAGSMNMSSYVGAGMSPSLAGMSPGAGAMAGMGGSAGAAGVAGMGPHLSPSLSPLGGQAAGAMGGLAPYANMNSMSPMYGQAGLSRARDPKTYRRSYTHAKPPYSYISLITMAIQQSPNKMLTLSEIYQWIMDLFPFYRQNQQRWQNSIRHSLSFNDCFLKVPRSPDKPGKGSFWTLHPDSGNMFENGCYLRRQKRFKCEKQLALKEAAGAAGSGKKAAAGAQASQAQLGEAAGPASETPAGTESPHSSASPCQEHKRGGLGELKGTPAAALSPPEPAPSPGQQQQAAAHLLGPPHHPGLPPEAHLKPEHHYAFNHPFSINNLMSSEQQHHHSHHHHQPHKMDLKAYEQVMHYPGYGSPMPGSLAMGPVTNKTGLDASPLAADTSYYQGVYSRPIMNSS

CC(C)(C)c1ccc(N)cc1
active: [5] 59.9 µM
inactive: all other assays above

CC(C)c1ccc(C#N)cc1
inactive: all assays above

CCCCC(CC)COC(=O)c1ccccc1O (stereo not given)
active: [5] 32.5 µM
inactive: all other assays above

CCN(CCO)c1cccc(C)c1
inactive: all assays above

NC(=O)c1ccccc1O
inactive: all assays above

COc1ccc(NC(C)=O)cc1N
inactive: all assays above

COC(F)(F)C(F)(C(F)(F)F)C(F)(F)F
inactive: all assays above

C=C(C)[C@H]1CC=C(C)CC1
inactive: all assays above

COC(=O)/C=C\C(=O)O
inactive: all assays above

CC[C@H]1OC(=O)[C@H](C)[C@@H](O[C@H]2C[C@@](C)(OC)[C@@H](O)[C@H](C)O2)[C@H](C)[C@@H](O[C@@H]2O[C@H](C)C[C@H](N(C)C)[C@H]2O)[C@](C)(O)C[C@@H](C)C(=NOCOCCOC)[C@H](C)[C@@H](O)[C@]1(C)O
active: [5] 37.6 µM
inactive: all other assays above

O=S(=O)(O)c1ccc2cc(O)c(S(=O)(=O)O)cc2c1
inactive: all assays above

CCCCCCCCc1ccc(Nc2ccc(CCCCCCCC)cc2)cc1
inactive: all assays above

Cc1c(C)c([N+](=O)[O-])c(C(C)(C)C)c([N+](=O)[O-])c1C
inactive: all assays above

O=S(=O)(Oc1ccc(Cl)cc1Cl)c1ccccc1
active: [5] 7.97 µM
inactive: all other assays above

CC(C)c1ccc(C=O)cc1
inactive: all assays above

O=C(c1ccccc1)C1CCC1
inactive: all assays above

C[C@]12CCC(=O)C=C1CC[C@@H]1[C@@H]2C(=O)C[C@@]2(C)[C@H]1CC[C@]2(O)C(=O)CO
inactive: all assays above

CC(C)(C)C(=O)C=Cc1ccc(Cl)cc1
inactive: [4] | [6] | [8] | [9]
active: [1] 165 µM | [2] 148 µM | [3] 30.2 µM | [5] 155 µM | [7] 178 µM | [10] 59.1 µM

CCN(CCC#N)c1ccc(N=Nc2c(Cl)cc([N+](=O)[O-])cc2Cl)cc1
inactive: all assays above
